Experimental data taken from PubChem BioAssay AID1851 (National Center for Advancing Translational Sciences (NCATS), 2009).
About 5,700 (36%) of roughly 16,000 compounds were called active. About 24% were inconclusive and are not listed. Some of the results follow. Values without a mark were called inactive. Calls follow the shape of the dose curve; as a rule, active = well fitted curve in the direction sought with a large enough effect; inconclusive = small, poorly fitted or top-dose-only effect, or effect the other way; inactive = no such curve, though single readings can be large or run the other way.

What follows are compounds tested against Cytochrome P450 1A2 (Homo sapiens) (UniProt P05177) (assay: Cytochrome panel assay with activity outcomes). Details: recombinant CYP, pro-luciferin dealkylation, luminescence, p450-cyp1a2; series mostly up to 57.1 µM.
Sequence of Cytochrome P450 1A2 (Homo sapiens) (P05177 whole entry, looked up): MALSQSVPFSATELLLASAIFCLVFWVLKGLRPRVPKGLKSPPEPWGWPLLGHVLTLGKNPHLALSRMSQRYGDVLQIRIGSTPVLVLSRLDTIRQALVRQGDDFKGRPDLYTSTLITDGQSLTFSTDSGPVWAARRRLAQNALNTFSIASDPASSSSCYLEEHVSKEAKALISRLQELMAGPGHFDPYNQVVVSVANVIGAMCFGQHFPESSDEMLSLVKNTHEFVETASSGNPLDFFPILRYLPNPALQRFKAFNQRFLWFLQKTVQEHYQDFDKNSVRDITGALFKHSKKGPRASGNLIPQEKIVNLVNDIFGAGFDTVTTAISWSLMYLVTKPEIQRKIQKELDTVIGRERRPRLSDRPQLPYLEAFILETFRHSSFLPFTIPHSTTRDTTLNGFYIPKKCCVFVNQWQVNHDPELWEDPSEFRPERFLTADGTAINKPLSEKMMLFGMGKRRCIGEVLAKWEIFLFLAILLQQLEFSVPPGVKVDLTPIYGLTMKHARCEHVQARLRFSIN
% is scaled to controls: 0 for no effect and ±100 for the full control effect.

**Q.** `C/C(=C\C=C/[C@@H](C)C(=O)O)[C@H]1CN[C@H](C(=O)O)[C@@H]1CC(=O)O` was tested. Which AC50 did it give?
**A.** inactive

**Q.** How did the AC50 turn out when `ClCCNc1nc2ccc(Cl)cc2[nH]1` was run?
**A.** 3.55 µM (active)

**Q.** Which AC50 does the source give for `O=C(O)CCCc1ccc(N(CCCl)CCCl)cc1` here?
**A.** inactive

**Q.** How did the activity, negative = inhibition turn out when `CN(C)C(=O)Oc1cc(OC(=O)N(C)C)cc([C@@H](O)CNC(C)(C)C)c1` was run?
**A.** -3.04% [at 25.6 µM]

**Q.** `C[n+]1c(/C=C\c2ccc(O)c3ncccc23)[se]c2ccccc21` was tested. Which activity, negative = inhibition did it give?
**A.** -22.7% [at 2.29 µM]

**Q.** `O=C(Cn1ncc2ccsc2c1=O)N1CCC2(CC1)OCCO2` was tested. Which AC50 did it give?
**A.** inactive

**Q.** How did the AC50 turn out when `C[C@H](N)c1cccc(Cl)c1Cl` was run?
**A.** 1.26 µM (active)

**Q.** How did the AC50 turn out when `O=C(O)[C@H]1[C@H](C(=O)O)[C@H]2CC[C@@H]1O2` was run?
**A.** inactive

**Q.** How did the AC50 turn out when `CN1C(=O)CCS(=O)(=O)[C@H]1c1ccc(Cl)cc1` was run?
**A.** inactive

**Q.** `C[C@@H]1O[C@@H](O[C@H]2C[C@@H](O)[C@]3(CO)[C@@H]4[C@@H](O)C[C@]5(C)[C@H]([C@@H]6COC(=O)C6)CC[C@@]5(O)[C@H]4CC[C@@]3(O)C2)[C@H](O)[C@H](O)[C@@H]1O` was tested. Which AC50 did it give?
**A.** inactive

**Q.** `C[C@H](NC(C)(C)C)C(=O)c1cccc(Cl)c1` was tested. Which AC50 did it give?
**A.** inactive

**Q.** For `CN1CC[C@@]2(CCCN(C(=O)Oc3ccccc3)C2)C1`, which AC50 is on record?
**A.** inactive

**Q.** With `NC(N)=Nc1ccc2[nH]c3c(c2c1)C[C@]1(O)[C@@H]2Cc4ccc(O)c5c4[C@]1(CCN2CC1CC1)[C@H]3O5` as the compound, how does the AC50 read?
**A.** inactive

**Q.** Which AC50 does the source give for `c1ccc(N2CCC3(CCNCC3)CC2)nc1` here?
**A.** inactive

**Q.** `COc1cc2cc(c1Cl)N(C)C(=O)C[C@H](OC(=O)C(C)C)[C@]1(C)O[C@@H]1[C@@H](C)[C@H]1C[C@](O)(NC(=O)O1)[C@@H](OC)/C=C\C=C(\C)C2` was tested. Which activity, negative = inhibition did it give?
**A.** -7.72% [at 11.4 µM]

**Q.** With `O=C1C=C2C=C[C@H]3C[C@@]2(O1)[C@H]1CCCCN31` as the compound, how does the AC50 read?
**A.** inactive

**Q.** `O=C(Nc1cccc2ccccc12)c1nn(C23CC4CC(CC(C4)C2)C3)cc1Br` was tested. Which AC50 did it give?
**A.** inactive

**Q.** `Cc1cc(OCc2ccc([N+](=O)[O-])cc2)c2c3c(c(=O)oc2c1)CCCC3` was tested. Which AC50 did it give?
**A.** 2.24 µM (active)

**Q.** How did the AC50 turn out when `CC(=O)OCC(=O)[C@@H]1CC[C@H]2[C@H]3CC[C@H]4C[C@@H](O)CC[C@]4(C)[C@@H]3C(=O)C[C@@]12C` was run?
**A.** inactive

**Q.** For `S=C(Nc1ccc(Cl)cc1)NC1CC2CCCC(C1)N2C1CCCC1` (stereo not drawn), which AC50 is on record?
**A.** inactive

**Q.** For `N[C@H](Cn1ccc(=O)[nH]c1=O)C(=O)O`, which AC50 is on record?
**A.** inactive

**Q.** For `c1ccc(C[N+]23CN4CN(CN(C4)C2)C3)cc1`, which activity, negative = inhibition is on record?
**A.** -10.1% [at 2.29 µM]

**Q.** With `CC(=O)OCC1=C(C(=O)O)N2C(=O)[C@@H](N)[C@@H]2SC1` as the compound, how does the AC50 read?
**A.** inactive
